Measured values published in publication PMC4336329 (PLoS ONE, 2015).
About 14,000 (4.5%) of roughly 310,000 compounds showed an effect of 50% or more. Effects have a minus sign here. For the sample, strong results were picked, then their nearest neighbours and some compounds at random.

molecular target: human ether-à-go-go-related gene (hERG) potassium channel (human, UniProt Q12809); test: primary screen, population patch clamp on CHO cells stably expressing hERG; higher = less effect of the substance
Sequence (Q12809 whole entry, looked up): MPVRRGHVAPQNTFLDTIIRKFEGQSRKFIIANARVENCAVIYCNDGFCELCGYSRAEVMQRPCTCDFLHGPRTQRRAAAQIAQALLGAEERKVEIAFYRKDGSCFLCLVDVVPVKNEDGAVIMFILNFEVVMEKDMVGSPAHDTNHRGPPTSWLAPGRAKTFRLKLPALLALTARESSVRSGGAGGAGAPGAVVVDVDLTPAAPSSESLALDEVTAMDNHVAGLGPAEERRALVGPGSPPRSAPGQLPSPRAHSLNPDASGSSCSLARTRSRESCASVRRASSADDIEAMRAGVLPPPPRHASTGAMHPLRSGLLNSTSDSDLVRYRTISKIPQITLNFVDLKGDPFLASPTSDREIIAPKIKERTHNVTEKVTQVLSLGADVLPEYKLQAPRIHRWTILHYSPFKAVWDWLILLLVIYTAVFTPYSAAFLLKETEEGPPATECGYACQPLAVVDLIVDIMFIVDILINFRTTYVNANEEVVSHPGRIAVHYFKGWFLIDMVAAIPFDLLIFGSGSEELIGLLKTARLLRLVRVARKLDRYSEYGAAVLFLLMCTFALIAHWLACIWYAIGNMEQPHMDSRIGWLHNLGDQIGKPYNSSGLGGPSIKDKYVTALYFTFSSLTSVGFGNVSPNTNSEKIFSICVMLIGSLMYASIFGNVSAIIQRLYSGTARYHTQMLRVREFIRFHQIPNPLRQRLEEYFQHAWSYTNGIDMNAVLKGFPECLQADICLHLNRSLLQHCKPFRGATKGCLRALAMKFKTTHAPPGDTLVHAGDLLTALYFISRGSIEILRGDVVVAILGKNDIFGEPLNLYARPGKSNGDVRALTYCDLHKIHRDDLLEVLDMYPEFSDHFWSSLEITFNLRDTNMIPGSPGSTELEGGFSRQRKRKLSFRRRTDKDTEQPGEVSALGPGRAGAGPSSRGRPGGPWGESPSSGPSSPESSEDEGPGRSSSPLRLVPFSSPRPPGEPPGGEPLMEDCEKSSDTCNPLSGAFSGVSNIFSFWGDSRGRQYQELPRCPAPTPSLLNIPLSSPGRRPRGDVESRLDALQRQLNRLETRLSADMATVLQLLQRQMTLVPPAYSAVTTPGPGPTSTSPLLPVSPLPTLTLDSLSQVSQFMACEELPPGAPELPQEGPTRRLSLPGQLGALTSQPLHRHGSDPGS
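Note: peak tail current of the secondary pulse compared with the same well before compound.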

Row | SMILES | hERG current change (%, negative = inhibition) at 10uM
1 | CCCCN1CCc2c(c3ccccc3n2Cc2ccccc2)C1 | -72.9%
2 | O=c1[nH]c(=S)n(-c2ccc(Cl)cc2)c(O)c1/C=N/N1CCOCC1 | -6.08%
3 | CCOP(=O)(OCC)C(NC(=O)Nc1cccc(Cl)c1)c1ccccc1 (stereo not drawn) | 5.75%
4 | CC(=O)Nc1ccc2nc(CN3CCN(CC(C)C)C(CCO)C3)ccc2c1 (stereo not drawn) | 17%
5 | Cc1sc2ncnc(N3CCC(C(=O)NNC(=O)c4ccc(Cl)cc4)CC3)c2c1C | -11.2%
6 | CCOC(=O)c1cccc(S(=O)(=O)N2CCCC2)c1 | 8.7%
7 | COc1ccc(/C=C/C(=O)Nc2ccc(C)cc2)cc1S(=O)(=O)N1CCOCC1 | -32.6%
8 | Cc1ccc(NC(=O)NCC2CCN(Cc3cccc(Cl)c3)CC2)cc1Cl | -19.7%
9 | CCCN1C(=O)c2ccccc2NC1c1ccc(C)cc1 (stereo not drawn) | -4.35%
10 | CC(C)CN1CCN(Cc2nc(C(C)C)cs2)CC1CCO (stereo not drawn) | 1.27%
11 | Cc1cc(N2CCCC2)nc2c(C)cccc12 | -21.6%
12 | CCCCCCCC1CC(/C(C)=N/NC(N)=O)OC1=O (stereo not drawn) | -45.3%
13 | CCOC(=O)c1c(NC(=O)Cn2cnc3scc(-c4ccc(C)cc4)c3c2=O)sc(C)c1C | -14.5%
14 | C=CCOC(=O)C(C#N)c1nc2ccccc2nc1N1CCN(Cc2ccccc2)CC1 (stereo not drawn) | -62.1%
15 | COc1ccc(C(OCC(O)CNC(C)c2ccccc2)c2ccc(OC)cc2)cc1 (stereo not drawn) | -52.4%
16 | NC(=O)CC(NC(=O)c1ccccc1)c1ccc(NC2CCCC2)c([N+](=O)[O-])c1 (stereo not drawn) | 5.39%
17 | COC(=O)[C@H](CCSC)NC(=O)Nc1ccc(C)cc1 | 11.6%
18 | COC(=O)CCN1CCC(c2cc(-c3cccc(C(F)(F)F)c3)n[nH]2)CC1 | -72.2%
19 | Cc1ccc(S(=O)(=O)c2nc(-c3ccccc3)oc2NCCN2CCOCC2)cc1 | 3.12%

Row | SMILES | hERG current change (%, negative = inhibition) at 10uM
20 | CC(C(=O)Nc1ccc(C#N)cc1)N(C)CC(=O)Nc1ccccc1Br (stereo not drawn) | -17%
21 | CC1(CCc2ccc3c(c2)OCO3)NCCc2c1[nH]c1ccccc21.Cl (stereo not drawn) | -85.8%
22 | CCN(Cc1ccccc1)C(=O)COc1ccccc1 | 9.21%
23 | COc1ccc(CNC(=O)CCn2c(=O)oc3ccccc32)cc1 | -5.31%
24 | Cn1c(SCC(=O)Nc2ccc(Cl)cn2)nnc1C1CC1 | -3.25%
25 | CCOC(=O)C1=C(C)NC(=O)NC1c1ccc(OC(=O)c2ccco2)cc1 (stereo not drawn) | -2.08%
26 | CCN1C(=NCc2cccc(Cl)c2)N[C@@H](c2cccc(F)c2)C(C(=O)OC)=C1C | -41.4%
27 | COc1ccc(CN2CCC(C(N)=O)CC2)cc1OCc1ccccc1.O=C(O)C(=O)O | -19.1%
28 | Fc1ccc(-c2nnc3ccc(N4CCCC4)nn23)cc1 | 5.51%
29 | CC12CC(NC(=O)N1c1cccc(C(=O)N3CCN(c4ccccc4F)CC3)c1)c1ccccc1O2 (stereo not drawn) | -6.74%
30 | N#CCC(=O)N/N=C/c1ccc(N2N=C(c3ccccc3)CC2c2ccccc2)cc1 (stereo not drawn) | 25%
31 | CC1CCCCN1CCNC(=O)c1ccc2c(=O)n(CCc3ccccc3)c(=O)[nH]c2c1 (stereo not drawn) | -38.7%
32 | CCCc1nc2ccccc2c(=O)n1-c1ccc(C(=O)OCC)cc1 | 13.5%
33 | O=C(c1ccc(Cl)cc1)C1CCN(C(=O)c2ccc(F)cc2)CC1 | -34.7%
34 | O=C(NCc1ccccc1)/C(=C\c1ccccc1)NC(=O)c1ccco1 | -21.7%
35 | CC(=O)N1N=C(c2cccs2)CC1c1cccs1 (stereo not drawn) | 5.99%
36 | CC(C)(C)NC(=O)NCCc1ccccc1 | 11%
37 | Fc1ccc(CNCc2ccco2)cc1 | 11.5%
38 | Cn1c(=O)c2ncn(CC(=O)N=Nc3c(O)[nH]c4ccccc34)c2n(C)c1=O | 20.7%

Row | SMILES | hERG current change (%, negative = inhibition) at 10uM
39 | COc1ccc(S(=O)(=O)NCC2CCCN(Cc3cccnc3)C2)cc1 (stereo not drawn) | -47.7%
40 | O=C(CN1C(=O)NC2(CCOc3ccccc32)C1=O)c1ccc(Cl)cc1 (stereo not drawn) | -43.5%
41 | CC(=O)Nc1cccc(NC(=O)CSc2nnc(NC(=O)c3ccco3)s2)c1 | 4.45%
42 | COc1cccc(OC)c1C(=O)NC(=S)N1CCCCC1c1cccnc1 (stereo not drawn) | -13%
43 | Cc1nn(Cc2ccccc2Cl)c2sc(C(=O)OC3CCCC3=O)cc12 (stereo not drawn) | -4.19%
44 | O=C(Nc1cccc(-c2ccc(N3CCOCC3)nn2)c1)c1ccccc1 | -30.8%
45 | COc1ccc(-c2nn(-c3ccccc3C)cc2CNC(C)c2cn(C)nc2C)cc1F (stereo not drawn) | -1.99%
46 | COc1ccc(-c2cc(C(F)(F)F)c3c(N)c(C(=O)NCCSC)sc3n2)cc1 | -10.7%
47 | Cc1[nH]nc2c1C(c1ccco1)C(C#N)=C(N)O2 (stereo not drawn) | 18.4%
48 | COc1ccccc1C(=O)COC(=O)c1nc(Cl)ccc1Cl | -0.91%
49 | O=C(c1ccco1)N1CCN(Cc2cc(=O)oc3cc(O)ccc23)CC1 | -69.3%
50 | CC1=CC2=NC(=O)CC(C)(C(=O)N(CC(=O)NC3CCCC3)c3cc(C)cc(C)c3)N2C=C1 (stereo not drawn) | 17.9%
51 | COc1ccccc1N1CCN(C2CCCN(Cc3ccc(Cl)cc3)C2)CC1 (stereo not drawn) | -41.1%
52 | COc1ccc(NC(=O)CN2CCN(S(=O)(=O)N(C)C)CC2)cc1 | -4.55%
53 | CCCNCc1cc(Br)ccc1OCC(=O)NCCc1ccccc1 | -63.5%
54 | Clc1ccc(N2CCCCCC2)nn1 | 4.93%
55 | CC(NC(=O)C1CCC(=O)N1Cc1ccccc1Cl)c1ccccc1 (stereo not drawn) | 12.8%
56 | CCN1C(=O)/C(=C\C=C2/C=CC=CN2CC)SC1=S | -5.68%
57 | CCOC(=O)c1cnc2ccc(C(=O)OC)cc2c1NCCCN1CCOCC1 | -60.5%
